Out of some 1,200 compounds screened, about 210 (18%) were called active. Not all results are given here. A number with no mark means an inactive call. Cut-off read from the data, not from the text of the source: active = inhibition above about 30%; inactive = the rest.
Test: fluorescence readout artefact check – biochemical, HTRF, uHTS, artefact control for SUMOylation inhibitor project, confirmation (AID 2069)
Details: HTRF interference counterscreen, at 35 µM, stronger effect = higher value
In the case of `COc1ccccc1/C=N/NC(=O)c1ccc(CN2C(=O)c3cccc4cccc2c34)cc1`, the inhibition was 48.2% (active).
In the case of `Cc1ccc(C)c(S(=O)(=O)c2c(N)n(/N=C/c3ccco3)c3nc4ccccc4nc23)c1`, the inhibition was -11.7%.
`COc1ccccc1CCNC(=O)CSc1ccc(-c2ccco2)nn1` gave an inhibition of 14.2%.
For `Fc1ccc(-c2ccnc3nc(N4CCOCC4)nn23)cc1`, the inhibition was 32.5% (active).
`Cc1ccc(N=C2NC(=O)/C(=C\c3ccco3)S2)cc1` gave an inhibition of -0.45%.
`COc1ccc(N2C(=O)[C@@H]3[C@H](C2=O)[C@H]2c4ccccc4C=CN2[C@@H]3C(C)=O)cc1` gave an inhibition of 9.4%.
`Nc1ccc2nc(-c3ccc(-c4nc5ccc(N)cc5[nH]4)cc3)[nH]c2c1` showed an inhibition of 25.4%.
`O=[N+]([O-])c1ccc(C=Nc2ccc(Cl)c([N+](=O)[O-])c2)s1` gave an inhibition of 6.5%.
For `COc1ccc2c(c1)CC/C(=C\Nc1ccc3c(c1)OCO3)C2=O`, the inhibition was -3.55%.
Work on `COc1ccc2oc(=O)c(/C(C)=N/NC(=O)c3ccncc3)cc2c1` yielded an inhibition of 18.8%.
With `CC(C)N1CCC2(CC1)C(C#N)=C(N)NC(S)=C2C#N` the inhibition was 33.9% (active).
For `Oc1ccc(N=Cc2c(O)ccc3ccccc23)cc1`, the inhibition was 10.2%.
Molecule `Cc1cnc(C(=O)OCC(=O)c2ccc(F)cc2)cn1` has an inhibition of -5.75%.
In the case of `Cc1cccc(NC(=S)Nc2cccc3ccccc23)c1`, the inhibition was -3.85%.
With `O=c1c2ccccc2nc(/C=C/c2cccnc2)n1Cc1ccccc1` the inhibition was 30.9% (active).
With `O=C(NC(=S)Nc1cccc2c(O)cccc12)c1ccco1` the inhibition was -6.9%.
Work on `Cc1ccc(C2C(C#N)=C(N)N(c3cccnc3)C3=C2C(=O)CCC3)s1` (stereo not given) yielded an inhibition of 10.7%.
Work on `Oc1cccc(C=Nc2cccc3ccccc23)c1O` yielded an inhibition of 8.55%.
Work on `C[n+]1cccc2c(Br)ccc([O-])c21` yielded an inhibition of -20.8%.
For `Cc1ccc(-c2cc(-c3ccccc3O)nc(N/N=C/c3cccnc3)n2)cc1`, the inhibition was 52.2% (active).
In the case of `CN(C)c1cc(Nc2cccc(O)c2)c([N+](=O)[O-])c2nonc12`, the inhibition was -1.05%.
Molecule `CCOC(=O)N1CCN(C2=C(NS(=O)(=O)c3ccc(C)cc3)C(=O)c3ccccc3C2=O)CC1` has an inhibition of -12.7%.
For `COCCn1c(N)c(C(=O)NCc2cccs2)c2nc3ccccc3nc21`, the inhibition was 28.6%.
With `Cc1ccccc1-c1nc2cc(N)ccc2o1` the inhibition was 46.2% (active).
Work on `O=c1cc2c(=O)oc3cc(O)c(O)oc3c2c(O)c1O` yielded an inhibition of -3.8%.
`Cc1ccccc1Nc1cc2ccccc2c(=O)[nH]1` gave an inhibition of 25.8%.
`CC(C)C(=O)Nc1cccc(C(=O)NCc2ccc3c(c2)OCO3)c1` gave an inhibition of -4.7%.
With `COc1ccc2nc(/C(C#N)=C\c3ccc(C(=O)O)cc3)[nH]c2c1` the inhibition was 47.6% (active).
Molecule `NC(=O)C1CCN(C2=C(NS(=O)(=O)c3ccccc3)C(=O)c3ccccc3C2=O)CC1` has an inhibition of -13.8%.
With `O=C(Nc1ccc(N2C(=O)C3C4C=CC(C4)C3C2=O)cc1)Nc1cccnc1` (stereo not given) the inhibition was 16.1%.
Molecule `COc1ccc2nc(NC(=O)CCc3ccc(OC)c(OC)c3)sc2c1` has an inhibition of 10.8%.
For `CC(=O)Nc1ccc(-c2nc3ccc(NC(C)=O)cc3o2)cc1`, the inhibition was 40.8% (active).
For `Cc1oc2c(c1C(=O)O)C(=O)c1ccccc1C2=O`, the inhibition was -5.95%.
For `O=C(Nc1nnc(-c2ccccc2SCc2ccccc2)s1)Nc1ccccc1F`, the inhibition was 6.45%.
`COCCCNC(=O)c1cccn2c(=O)c3cc4ccccc4cc3nc12` showed an inhibition of 13.3%.
In the case of `Cc1ccc2c(SCC(=O)NCc3ccco3)nc(-c3ccc(F)cc3)nc2c1`, the inhibition was -4.7%.
`O=[N+]([O-])c1cc2c(cc1/C=N/n1c(-c3ccccn3)n[nH]c1=S)OCO2` showed an inhibition of 0.15%.
With `CCCCn1c(=O)[nH]c2nc3cc(N)ccc3nc2c1=O` the inhibition was 43.9% (active).
`COc1ccc2nc3cccc(OC)c3nc2c1` showed an inhibition of 11.7%.
`O=C(CNc1cccc2ccccc12)N/N=C/c1ccccn1` gave an inhibition of 17.4%.
In the case of `Cc1ccc(-n2nc3ccc(N)cc3n2)c(C)c1`, the inhibition was 59.3% (active).
For `O=C(NC1(O)C(=O)c2ccccc2C1=O)c1ccc(C(F)(F)F)cc1`, the inhibition was 56.5% (active).
`Cc1cccc(/C=N/NC(=O)C(C)Nc2cccc3ccccc23)n1` (stereo not given) showed an inhibition of 1.6%.
In the case of `O=C(O)/C=C/C(=O)Nc1ccc2c(c1)NC(=O)CO2`, the inhibition was -0.95%.
With `O=c1[nH]c(Nc2ccccc2)cc2ccccc12` the inhibition was 41% (active).
`CC(C)(C)c1cc(=O)n(-c2ccccc2)[nH]1` gave an inhibition of -0.65%.
Work on `Cc1ccc(NC(=O)CN2C(=O)S/C(=C/c3ccc(O)c([N+](=O)[O-])c3)C2=O)cc1C` yielded an inhibition of -1.6%.
Work on `CCOc1cc(/C=C2\C(=O)N(c3ccc(C(N)=O)cc3)N=C2C)ccc1OC(=O)c1cccs1` yielded an inhibition of -9.6%.
For `O=[N+]([O-])c1cccc(S(=O)(=O)Nc2nc3ccccc3nc2Nc2cccc(S(=O)(=O)N3CCCCC3)c2)c1`, the inhibition was -17.1%.
In the case of `CCc1c(C)c2cc(Cl)c(O)c(CN(C)C)c2oc1=O`, the inhibition was 37.2% (active).
For `Cc1ccc(NC(=O)CN2C(=O)S/C(=C\c3cc(Cl)c(OCC(=O)O)c(Cl)c3)C2=O)cc1`, the inhibition was 19.7%.
For `CCN(c1ccccc1)c1cc2ccccc2c(=O)[nH]1`, the inhibition was 37% (active).
`CCOc1ccc(/C=C2/SC(=S)N(CCC(=O)Nc3ccc(C(=O)O)cc3)C2=O)cc1` showed an inhibition of 4.55%.
With `Cc1[nH]n(-c2ccccc2)c(=O)c1/C=N/N(C)c1ccccc1` the inhibition was -31.9%.
For `O=C(O)c1ccc(C(=O)Nc2cccc3ccccc23)c(C(=O)O)c1`, the inhibition was 4.4%.
For `Cc1ccc(CSc2nnc(SCC(=O)N/N=C/c3c[nH]c4ccccc34)s2)cc1`, the inhibition was -3.9%.
For `Cc1oc2c(c(C)cc3oc(=O)c(CC(=O)NCC(=O)NCC(=O)NCC(C)O)c(C)c32)c1C` (stereo not given), the inhibition was 47.8% (active).
Work on `C=C(C)[C@@H]1CC[C@]2(C(=O)O)CC[C@]3(C)[C@H](CC[C@@H]4[C@@]5(C)CC[C@H](O)C(C)(C)[C@@H]5CC[C@]43C)[C@@H]12` yielded an inhibition of 5.35%.
`Cc1ccc(S(=O)(=O)c2cc3c(=O)n4ccccc4nc3n(Cc3ccco3)c2=N)cc1` showed an inhibition of -2.55%.
In the case of `CCOc1cc(CNc2ccccc2SC)ccc1O`, the inhibition was -6.3%.
For `Cc1cc(C)cc(Oc2coc3c(CN(C)C)c(O)ccc3c2=O)c1`, the inhibition was 48.2% (active).
Work on `O=C1/C(=C/c2coc3ccc(O)cc3c2=O)SC(=S)N1c1ccccc1` yielded an inhibition of 4.9%.
In the case of `CCc1ccc2c(c1)c1nc(C)sc1n2CC`, the inhibition was 0.45%.
Work on `CCOC(=O)c1c(C)oc2c1c(C=NCCO)c(O)c1ccccc12` yielded an inhibition of 5.4%.
Molecule `CCC(C)(C)C1CCc2c(sc(NC(=O)c3ccccc3C(=O)O)c2C#N)C1` (stereo not given) has an inhibition of 7.6%.
For `Oc1ccc(/C=N/Nc2cc(N3CCCC3)nc(N3CCCC3)n2)cc1O`, the inhibition was 42.8% (active).
`O=C(c1cccn2c(=O)c3cc4ccccc4cc3nc12)N1CCN(c2ccccc2)CC1` gave an inhibition of 7.35%.
With `CC(=O)c1ccc(NC(=O)Nc2cccnc2)cc1` the inhibition was 41.8% (active).
Work on `COc1cccc(NC(=S)Nc2cccc3ccccc23)c1` yielded an inhibition of 2.35%.
In the case of `COc1ccc(-n2c(NC(=O)c3ccc(Br)o3)c(C#N)c3nc4ccccc4nc32)cc1`, the inhibition was 12.1%.
For `CCN(CC)S(=O)(=O)c1cc(C)ccc1SC`, the inhibition was -1.75%.
With `Nc1ccc(N2CCCCC2)c2nonc12` the inhibition was -23.7%.
Work on `COc1cc(Br)c(C(=O)c2nccc3cc(OC)c(OC)cc23)cc1OC` yielded an inhibition of 3.15%.
In the case of `COCCNC(=O)c1c(N)n(CCCn2ccnc2)c2nc3ccccc3nc12`, the inhibition was 40% (active).
`CC(=O)C1=C(C)OC2(O)c3ccccc3C(=O)C12O` (stereo not given) showed an inhibition of -21.7%.
Work on `O=C(O)c1cccc(Cn2c(Cl)c(/C=N/NC(=O)c3cc4ccccc4cc3O)sc2=O)c1` yielded an inhibition of -2%.
Molecule `Cc1ccccc1N=Cc1cc2c(cc1[N+](=O)[O-])OCO2` has an inhibition of -2.65%.
`CCOC(=O)C1CCCN(c2cc(NCCCO)c([N+](=O)[O-])c3nonc23)C1` (stereo not given) gave an inhibition of -8.1%.
In the case of `CCCC(=O)NC(=S)Nc1cccc2c(O)cccc12`, the inhibition was 11.1%.
In the case of `N=c1c2cn[nH]c2nc(SCC(=O)c2ccc(Br)cc2)n1-c1ccc(Br)cc1`, the inhibition was 0.5%.
With `COc1cc(OC)cc(-c2nc(-c3ccccc3)no2)c1` the inhibition was -17.7%.
`Cc1cc(/C=N/n2c(COc3ccccc3C)nc3ccccc3c2=O)c(O)c([N+](=O)[O-])c1` gave an inhibition of -15.5%.
With `Cc1nn(-c2ccccn2)c2c1C(=O)C(Br)CC2` (stereo not given) the inhibition was -0.05%.
In the case of `Cc1ccc(-c2nc3cc(N)ccc3o2)cc1`, the inhibition was 55.7% (active).
For `CC1=NN(c2ccc(F)cc2)C(=O)C1C(c1cccc(O)c1)c1c(C)[nH]n(-c2ccc(F)cc2)c1=O` (stereo not given), the inhibition was -9.8%.
`NC(=O)CC(NC(=O)Cc1ccc(Br)cc1)c1ccc(N2CCC(Br)CC2)c([N+](=O)[O-])c1` (stereo not given) gave an inhibition of 4.65%.
Work on `CCc1ccc(NC(=S)Nc2cccc3cnccc23)cc1` yielded an inhibition of 3.45%.
For `CC1=C(C#N)C(=O)NC(=O)/C1=C\c1ccc(-c2ccc(C)cc2[N+](=O)[O-])o1`, the inhibition was -1.55%.
`COCCNC(=S)Nc1ccc2nsnc2c1` showed an inhibition of -1.2%.
Work on `CN(NC(=O)c1ccc(Cl)cc1)c1ncc(C(F)(F)F)cc1Cl` yielded an inhibition of 4.95%.
Molecule `NNC(=O)c1oc2nc(-c3ccco3)cc(-c3ccco3)c2c1N` has an inhibition of 9.15%.
With `COc1ccc(Cc2n[nH]c(=S)n2NC(=O)Nc2ccc(Cl)c(Cl)c2)cc1` the inhibition was 54.1% (active).
With `O=C1OC(Nc2ccc3ncccc3c2)c2ccccc21` (stereo not given) the inhibition was 24%.
Work on `CCc1ccc(OCC(=O)N/N=C2\CC(=O)c3ccccc32)cc1` yielded an inhibition of -2.45%.
Work on `CCOc1cccc(CNc2ccc(O)cc2)c1OCc1ccc(Cl)cc1Cl` yielded an inhibition of 17.7%.
